SMILES strings stand for the structures. “And” between values parts separate entries of the source, which are not always exact repeats. Equal values may be shown once. In all, about 190,000 compounds went through this assay and about 6,900 (3.6%) were called active. No stated cut-off is given here; in the data, active means inhibition above about 50%; inactive means the rest. This excerpt belongs to a sample that is enriched for actives. A structure can be active in one record and inactive in another.

The target of this experiment is Huntingtin (Homo sapiens) (UniProt P42858). The experiment can be described thus: mutant huntingtin-calmodulin interaction inhibitors – biochemical, AlphaScreen, primary screen (AID 1671202).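 Further: 0% = both proteins with DMSO and 100% = one protein alone.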 The following applies: AlphaScreen His-mHTT/GST-CaM binding, luminescence; at 15 µM, stronger effect = higher value.
Sequence of Huntingtin (Homo sapiens) (P42858 whole entry, looked up, stated change not applied): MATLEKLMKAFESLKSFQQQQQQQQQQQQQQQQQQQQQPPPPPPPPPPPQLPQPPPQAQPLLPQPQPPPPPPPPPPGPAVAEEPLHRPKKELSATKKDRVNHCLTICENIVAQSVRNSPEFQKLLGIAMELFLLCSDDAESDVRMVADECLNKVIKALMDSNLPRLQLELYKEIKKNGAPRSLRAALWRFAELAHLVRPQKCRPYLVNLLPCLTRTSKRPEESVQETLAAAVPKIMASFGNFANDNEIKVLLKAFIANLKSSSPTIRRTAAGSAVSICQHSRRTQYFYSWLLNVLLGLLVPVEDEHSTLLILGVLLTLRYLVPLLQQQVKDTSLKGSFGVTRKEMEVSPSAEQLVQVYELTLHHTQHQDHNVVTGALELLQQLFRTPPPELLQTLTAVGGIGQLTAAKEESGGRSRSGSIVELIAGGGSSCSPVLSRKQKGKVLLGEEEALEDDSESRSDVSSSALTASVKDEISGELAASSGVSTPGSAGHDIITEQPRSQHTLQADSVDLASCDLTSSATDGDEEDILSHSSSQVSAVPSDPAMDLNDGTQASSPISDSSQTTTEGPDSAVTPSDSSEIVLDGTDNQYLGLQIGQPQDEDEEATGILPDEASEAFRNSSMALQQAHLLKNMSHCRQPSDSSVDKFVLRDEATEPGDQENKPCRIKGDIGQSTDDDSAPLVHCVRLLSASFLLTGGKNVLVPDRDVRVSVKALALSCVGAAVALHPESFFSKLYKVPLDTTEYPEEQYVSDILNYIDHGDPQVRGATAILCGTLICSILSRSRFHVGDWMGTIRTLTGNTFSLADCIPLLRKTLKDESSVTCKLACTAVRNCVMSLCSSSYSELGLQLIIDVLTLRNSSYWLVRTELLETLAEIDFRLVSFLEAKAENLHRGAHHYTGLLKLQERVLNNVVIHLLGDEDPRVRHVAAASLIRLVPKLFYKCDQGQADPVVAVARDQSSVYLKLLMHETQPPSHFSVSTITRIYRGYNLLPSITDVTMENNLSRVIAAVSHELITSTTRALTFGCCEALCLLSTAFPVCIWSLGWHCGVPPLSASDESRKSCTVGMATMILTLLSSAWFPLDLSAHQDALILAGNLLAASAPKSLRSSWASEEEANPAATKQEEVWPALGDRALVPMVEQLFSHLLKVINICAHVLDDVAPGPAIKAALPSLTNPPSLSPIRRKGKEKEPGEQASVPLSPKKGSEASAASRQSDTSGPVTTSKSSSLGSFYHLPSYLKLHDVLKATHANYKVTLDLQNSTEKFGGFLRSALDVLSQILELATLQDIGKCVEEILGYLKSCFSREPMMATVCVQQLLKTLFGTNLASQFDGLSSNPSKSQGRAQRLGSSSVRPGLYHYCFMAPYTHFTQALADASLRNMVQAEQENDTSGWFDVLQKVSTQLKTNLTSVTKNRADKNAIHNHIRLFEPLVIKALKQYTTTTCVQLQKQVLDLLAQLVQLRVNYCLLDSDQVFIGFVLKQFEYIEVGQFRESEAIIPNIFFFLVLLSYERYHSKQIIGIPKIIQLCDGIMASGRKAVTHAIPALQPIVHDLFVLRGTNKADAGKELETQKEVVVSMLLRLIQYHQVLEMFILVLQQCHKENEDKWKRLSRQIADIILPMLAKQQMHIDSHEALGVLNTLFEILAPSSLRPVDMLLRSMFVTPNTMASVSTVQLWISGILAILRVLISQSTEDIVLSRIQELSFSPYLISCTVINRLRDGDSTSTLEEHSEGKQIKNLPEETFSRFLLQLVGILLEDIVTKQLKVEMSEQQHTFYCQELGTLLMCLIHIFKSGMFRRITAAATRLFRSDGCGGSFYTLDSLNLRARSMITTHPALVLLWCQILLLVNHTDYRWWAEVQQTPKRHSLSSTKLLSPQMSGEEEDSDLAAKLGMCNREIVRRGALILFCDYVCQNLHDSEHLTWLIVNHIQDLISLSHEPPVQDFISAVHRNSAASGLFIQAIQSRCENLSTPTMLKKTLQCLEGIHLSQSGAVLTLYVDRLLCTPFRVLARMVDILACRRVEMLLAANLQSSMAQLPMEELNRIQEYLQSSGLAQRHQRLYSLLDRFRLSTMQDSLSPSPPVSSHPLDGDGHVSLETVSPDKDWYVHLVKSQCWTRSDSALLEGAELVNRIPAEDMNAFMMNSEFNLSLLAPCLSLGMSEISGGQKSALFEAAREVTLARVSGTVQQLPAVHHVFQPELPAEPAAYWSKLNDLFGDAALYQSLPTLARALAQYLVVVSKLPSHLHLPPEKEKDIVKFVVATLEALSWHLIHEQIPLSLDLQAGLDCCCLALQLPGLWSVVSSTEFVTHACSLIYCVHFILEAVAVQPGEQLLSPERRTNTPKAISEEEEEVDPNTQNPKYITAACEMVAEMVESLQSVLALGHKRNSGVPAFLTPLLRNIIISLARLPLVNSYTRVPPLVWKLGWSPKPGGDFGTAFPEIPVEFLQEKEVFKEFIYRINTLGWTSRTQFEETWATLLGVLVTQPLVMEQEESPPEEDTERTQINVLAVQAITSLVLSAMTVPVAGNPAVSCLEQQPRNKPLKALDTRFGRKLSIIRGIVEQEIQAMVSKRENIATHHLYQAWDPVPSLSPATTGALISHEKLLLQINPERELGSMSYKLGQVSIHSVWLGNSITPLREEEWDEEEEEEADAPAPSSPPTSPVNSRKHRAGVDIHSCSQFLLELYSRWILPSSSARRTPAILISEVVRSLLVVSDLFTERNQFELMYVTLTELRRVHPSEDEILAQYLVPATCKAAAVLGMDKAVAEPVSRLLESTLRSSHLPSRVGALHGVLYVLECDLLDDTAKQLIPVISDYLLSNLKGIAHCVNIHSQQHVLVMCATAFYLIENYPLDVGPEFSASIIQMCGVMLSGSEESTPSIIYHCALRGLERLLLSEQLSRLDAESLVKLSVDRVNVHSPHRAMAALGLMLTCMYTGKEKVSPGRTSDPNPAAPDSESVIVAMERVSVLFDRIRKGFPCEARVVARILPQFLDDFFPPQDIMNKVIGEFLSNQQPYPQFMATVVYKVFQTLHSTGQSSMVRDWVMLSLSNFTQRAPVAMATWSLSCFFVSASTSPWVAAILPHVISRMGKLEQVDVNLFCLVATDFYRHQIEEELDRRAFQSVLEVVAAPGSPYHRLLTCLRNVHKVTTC
Usually inhibition stands for the change of the read-out against control, counted positive when it falls. As to `CCCC(=O)NC(Nc1ccccc1OC)C(Cl)(Cl)Cl` (stereo not drawn), the inhibition was -3% (inactive). Take `O=S1(=O)CC(N2CCC(Cc3ccccc3)CC2)CN1Cc1ccccc1` (stereo not drawn): the inhibition was 19.9% (inactive). As for `O=C(CCCn1c2ccccc2c(=O)c2ccccc21)Nc1ccc(C(F)(F)F)cn1`, the inhibition is 23% (inactive).

On to `COc1cccc(CN2CCc3nc(N4CCN(c5ccc(F)cc5)CC4)ncc3C2)c1`, for which the inhibition was -4.69% (inactive). The same measure for `CC(C)CNC(=O)C1CCN(c2nc3ccc(-c4ccncc4)nc3s2)CC1`: 4.07% (inactive). The figure for `CC(=O)N1CCc2[nH]c3ccc(C(=O)NC4CCCCC4)cc3c2C1` is 9.6% (inactive); for `Cc1cc(C(=O)NCCCn2ccnc2)ccc1[N+](=O)[O-]` it is -2.3% (inactive); for `Cc1ccc(C(=O)N2CCC(CCNS(=O)(=O)c3ccccc3F)CC2)cc1` it is 39.1% (inactive). The same measure for `CC(C)(C)C(=O)NC(n1cccnc1=O)C(Cl)(Cl)Cl` (stereo not drawn): 2% (inactive). For `COc1ccccc1NC(=O)N1CCC2(CC1)NC(=O)c1cc(F)ccc1N2C`, the inhibition is -0.74% (inactive). Regarding `CC(C)c1nc2c(NC(=O)C3CC3)cccn2n1`, the inhibition was -7.5% (inactive). The figure for `CCNc1cc(N2CCCC(CCC(=O)N3CCN(c4ccccn4)CC3)C2)ncn1` (stereo not drawn) is 1.12% (inactive); for `Cc1ccc([C@H]2C[C@H](O)[C@@H](n3cc(COC(=O)c4ccccc4)nn3)CN2CC2CCCCC2)cc1` it is 23.1% (inactive); for `CC(=O)c1ccc(OCC(O)CNC2CCCC2)cc1` (stereo not drawn) it is -0.4% (inactive). The figure for `CSc1ccc(N2CC(c3nnc(NC(=O)Cc4ccccc4C)o3)CC2=O)cc1` (stereo not drawn) is 68.1% (active); for `COc1ccc(CNC(=O)CN(c2ccc(I)cc2)S(C)(=O)=O)cc1` it is -4.2% (inactive); for `CC(C)CNC(=O)C(=O)NCC(c1ccco1)S(=O)(=O)c1cccs1` (stereo not drawn) it is -9.6% (inactive). The same measure for `CC1=NN(c2ccc(Cl)cc2Cl)C(=O)/C1=C/c1ccc(Cl)cc1`: 27% (inactive); for `Cc1nc(-c2ccccc2)sc1C(=O)NCCOc1ccc(-c2cccs2)nn1`: 6% (inactive). Turning to `O=C1CN(C(=O)c2ccccc2F)C(c2ccc(F)cc2)c2cc(F)ccc2N1` (stereo not drawn), the inhibition was -4% (inactive). The same measure for `N#CC1=C(N)Oc2ccc3ncccc3c2C1c1ccccc1F` (stereo not drawn): 49% (inactive). The same measure for `O=C1CCCC2=C1C(c1cccc([N+](=O)[O-])c1)C1C(=O)c3ccccc3C1=N2` (stereo not drawn): 10% (inactive); for `CCNC(=O)N(C)CC(=O)N1N=C(c2ccc(C)c(C)c2)CC1c1ccc(C)cc1` (stereo not drawn): 73.4% (active); for `O=C(NCc1cccc(F)c1)c1cc2n(n1)CCCN(Cc1ccc(Cl)cc1)C2=O`: 16.8% (inactive). As to `COc1ccc(C(CCN2CCOCC2)c2c(OC)cc(OC)c3c2OC(=O)CC3c2ccc(OC)cc2)cc1` (stereo not drawn), the inhibition is 71.6% (active). The figure for `CN1CCCc2cc(C(CNC(=O)c3ccccc3Cl)N3CCOCC3)ccc21` (stereo not drawn) is 19.8% (inactive). Turning to `Cc1cccc(NS(=O)(=O)c2ccc3nnc(C)n3c2)c1`, the inhibition was 5% (inactive). The figure for `Cc1cc(-c2[nH]c3c(c2-c2cc(C)sc2C)c(=O)n(C)c(=O)n3C)c(C)s1` is -3% (inactive); for `Cc1ccc(N2C(=O)CC(Nc3ccc(N4CCOCC4)cc3)C2=O)c(Br)c1` (stereo not drawn) it is 60.1% (active) and 18.3% (inactive). As to `Cc1ccc(-c2ccc(CN3C(C(C)C)C(=O)N(Cc4cn(CCC5OCCCO5)nn4)CCS3(=O)=O)cc2)cc1` (stereo not drawn), the inhibition is 19% (inactive). The figure for `COc1ccc(C(=O)Nc2nc3ccccc3s2)cc1Br` is -8% (inactive); for `CCC(CC)C(=O)Nc1ccc(Br)cc1F` it is -9.3% (inactive); for `COc1cc(C(=O)N2CCCC2)c([N+](=O)[O-])cc1OC` it is -4.1% (inactive). Turning to `O=C1CCN(Cc2ccc([N+](=O)[O-])cc2)CCN1[C@H](CO)Cc1ccccc1`, the inhibition was 6.4% (inactive).

As for `COc1ccc(C(=O)Sc2nc(C)cc(C)n2)cc1`, the inhibition was 98% (active).

As to `Cc1ccc(S(=O)(=O)N2CCC(=O)N([C@H](COCc3ccccc3)Cc3ccccc3)CC2)cc1`, the inhibition was -1.2% (inactive) and -4% (inactive). On to `O=C1C2C(C(=O)N1c1ccccc1[N+](=O)[O-])C1C=CC2C12CC2` (stereo not drawn), for which the inhibition is 3% (inactive). In the case of `C[C@H]1CCC(=O)N([C@H](CSc2ccccc2)Cc2ccccc2)CC1`, the inhibition was -8.3% (inactive). The same measure for `Cc1n[nH]c(C)c1S(=O)(=O)N1CCC(C(=O)Nc2ccc(Br)cc2)CC1`: -8% (inactive). The figure for `N#Cc1sc2nc(-c3cccs3)ccc2c1N` is 5% (inactive) and -18.7% (inactive). The figure for `O=C(O)c1ccc(Nc2nc(-c3cccs3)cs2)cc1` is 46.2% (inactive); for `COc1ccc(C=C2Oc3c(ccc(O)c3CN3CCN(C)CC3)C2=O)cc1OC` it is 6.2% (inactive). Take `COc1ccc(NC(=O)N2CCC(CCOc3ccccc3)CC2)cc1`: the inhibition is 3.99% (inactive).

In the case of `CC1=NOC(=O)/C1=C/c1ccc(-c2cc(Cl)ccc2Cl)o1`, the inhibition was -2% (inactive). The same measure for `COc1ccc(N2CCN(CC(O)COC34CC5CC(CC(C5)C3)C4)CC2)cc1` (stereo not drawn): 27.7% (inactive). The figure for `COc1ccc(-c2c(C)cc3oc(=O)cc(-c4ccccc4)c3c2C)cc1F` is -2.4% (inactive); for `COc1cccc(C=C2Oc3c(ccc(O)c3CN3CCCCC3C)C2=O)c1OC` (stereo not drawn) it is 15.7% (inactive). The same measure for `Cc1ccc(C2Oc3ccccc3C3CC(c4cccs4)=NN32)o1` (stereo not drawn): 63% (active).

As for `COc1ccc(C(=O)N2CCc3cc(OC)c(OC)cc3C2c2ccccc2)cc1OC` (stereo not drawn), the inhibition was 83.2% (active). As to `CC(C)CC1C(=O)N(Cc2cn(Cc3ccco3)nn2)CCS(=O)(=O)N1Cc1ccc(-c2ccc(Cl)c(Cl)c2)cc1` (stereo not drawn), the inhibition is 97.6% (active). The same measure for `CC(C)C(=O)N(C)CC(=O)N1N=C(c2ccccc2Cl)CC1c1ccc(F)cc1` (stereo not drawn): 57% (active).

Take `Cc1ccc(C(=O)N2CCC(CCNS(=O)(=O)c3ccc(C(C)C)cc3)CC2)cc1`: the inhibition is 53.6% (active). With `COc1ccc(C2=N/C(=C/c3ccc4c(c3)OCO4)C(=O)O2)c(Br)c1`, the inhibition was 3% (inactive).

As for `COc1ccccc1Nc1cc(C)nc2ccc(Cl)cc12`, the inhibition was 0% (inactive).

As to `Cc1ccc(N2CCC(C(=O)NCc3ccc(F)cc3)C2=O)cc1Cl` (stereo not drawn), the inhibition is -0.5% (inactive).

For the molecule `COc1ccc(N2C(=O)CC(Nc3ccc(OC(F)(F)F)cc3)C2=O)cc1` (stereo not drawn), the inhibition is -4% (inactive). The figure for `COc1ccc(C(=O)N2CCCCC2CCN2CCCC2)cn1` (stereo not drawn) is 6.78% (inactive); for `COc1ccccc1N1CCN(Cc2cc(OC)c3c(c2)OCO3)CC1` it is 4.1% (inactive); for `O=C1NC(=O)/C(=C/c2ccc(-c3ccccc3[N+](=O)[O-])o2)S1` it is 37% (inactive). The figure for `O=C(O)CCCCCNS(=O)(=O)c1cccc(C(F)(F)F)c1` is -2% (inactive).

For the molecule `O=C1CC[C@@]23CCCN2C(=O)CCC[C@H]3[C@H]1Cc1ccccc1`, the inhibition is 1.2% (inactive).

In the case of `O=S(=O)(Nc1ccc(F)cc1)c1cccnc1Nc1ccc(Cl)cc1`, the inhibition was -23.3% (inactive). The figure for `CCn1cnnc1C1CCCCN1C(=O)c1cnccn1` (stereo not drawn) is 0.74% (inactive). The same measure for `COc1cccc(C(=O)N2CCc3c(c(C(=O)NCc4cccc(C)c4)nn3C)C2)c1`: 66.6% (active). The figure for `COc1ccccc1C1=NN(C(=O)CN2CCC(C)CC2)C(c2ccc(C)cc2)C1` (stereo not drawn) is 12.9% (inactive).

Turning to `O=C(CN1C(=O)CCC1=O)N1CCC(Oc2nc3ccc(F)cc3s2)CC1`, the inhibition is -3.4% (inactive). The figure for `COc1cc(C=Nc2oc(C)c(C)c2C#N)ccc1O` is 6% (inactive); for `O=S1(=O)c2ccccc2S(=O)(=O)N1c1cc(F)ccc1F` it is 6% (inactive). With `CC(=O)Nc1ccc(N2CCCCC2)nc1`, the inhibition is 2.4% (inactive).

In the case of `CCn1c(SCc2ccccc2F)nnc1-c1cccc([N+](=O)[O-])c1`, the inhibition is 13.8% (inactive). The figure for `O=c1[nH]c(/C=C/c2cccc(Br)c2)nc2ccccc12` is -5.1% (inactive). `CCOc1ccc2c(=O)c(Oc3ccccc3)coc2c1`: the inhibition was -2.3% (inactive).

As to `Cc1cc(NC(=O)N2CC3CCCN3c3ccccc32)ccc1Br` (stereo not drawn), the inhibition was 87% (active). The figure for `CCOc1ccc(-n2c(SCC(=O)NC3CCCCC3)nc3n[nH]c(C)c3c2=N)cc1` is 10% (inactive); for `Cc1nnc2ccc(NC(=O)NCc3ccc(F)cc3)cn12` it is -6.1% (inactive); for `CN(C)c1ccc(C(=O)NC2CCN(c3ccccc3)C2=O)cc1` (stereo not drawn) it is -3.2% (inactive).

As for `O=C(Nc1ccccc1O)c1ncn[nH]1`, the inhibition was 8.9% (inactive). The same measure for `O=C(CN1N=C(c2ccccc2)CCC1=O)NCCc1ccc(Cl)cc1`: 29% (inactive); for `O=C(c1ccco1)N1CCN(C(=O)C2CC(c3ccc(F)cc3)=NO2)CC1` (stereo not drawn): -6.79% (inactive); for `COc1cc(Nc2ncc3c(n2)CCN(Cc2cc(OC)ccc2OC)C3)cc(OC)c1`: 76.3% (active). As for `CC(C)N1C(=O)C(C)N(C(=O)NCc2ccc(F)cc2)c2cccnc21` (stereo not drawn), the inhibition is 10.9% (inactive).

Turning to `CCn1cc2c3c(cccc31)CN(C(=O)Nc1ccc(C)cc1C)CC2`, the inhibition was 26.9% (inactive). The figure for `c1ccc(CSc2nnc(-c3ccco3)c(-c3ccco3)n2)cc1` is 85% (active); for `Cc1c(O)ccc(-c2[nH]ncc2Oc2ccccc2)c1O` it is 54.4% (active) and 53% (active). With `O=C(Nc1cccc(F)c1)N1CCC(N2CCN(Cc3ccc(F)cc3)C2=O)CC1`, the inhibition is 13% (inactive). For the molecule `CC1(C)CC(=O)C2=C(C1)c1c(ccc3ncccc13)NC2c1ccc([N+](=O)[O-])cc1` (stereo not drawn), the inhibition was 54% (active). In the case of `CC1=C(C(=O)Nc2cccnc2)C(c2ccccn2)n2nc(SCc3ccccc3)nc2N1` (stereo not drawn), the inhibition was 5% (inactive). The figure for `COc1ccc(-c2cc3c(c4c2ccn4C)C2CCC3C2)cn1` (stereo not drawn) is 52.6% (active); for `COc1ccc(C(=O)N2CCC(c3nc(CNC(=O)C4CCC4)cs3)CC2)cc1` it is 5.04% (inactive).

On to `Cc1ccc(C(=O)N2CCN(c3ccccc3)CC2)c(Cl)c1`, for which the inhibition was 2.2% (inactive). The figure for `COc1ccc(N2C(=O)NC3CC2(C)Oc2ccccc23)cc1Cl` (stereo not drawn) is -0.83% (inactive); for `Cc1cccc(NC(=O)C2CCN(C(=O)c3ccc(F)cc3)CC2)c1` it is -0.6% (inactive); for `Cc1ccc(S(=O)(=O)N2CCCC(C)(C(=O)NCc3ccccc3C)C2)cc1` (stereo not drawn) it is 13% (inactive).

The record behind these values is PubChem BioAssay AID1671202 (University of Kansas High Throughput Screening Laboratory, 2021).
